# Experimental data taken from PubChem BioAssay AID743330 (NMMLSC, 2014).
# Active and inactive are the calls of the source. How the calls were made is not given here.
# Test system: Ras
# Assay: GTPase panel EC50 shift with labeled GTP level, profiling panel, mechanism study, biochemical, four GTPases, bead flow cytometry (AID 743330)
# Details: bead-based flow cytometry, fluorescent GTP binding to GTPases
row,Structure (SMILES),EC50
1,CC1(C)Cc2c(sc(NC(=S)NC(=O)c3ccc(F)cc3)c2C(=O)O)CO1,31 nM (active)
2,CCC1(C)Cc2c(sc(NC(=S)NC(=O)c3ccccc3)c2C(=O)O)CO1 (configuration not stated),5 nM (active)
